Assay outcomes: PubChem, The Scripps Research Institute Molecular Screening Center
hgDAF12 agonist – agonists of H. glycines DAF-12 nuclear receptor. HEK293 GAL4-hgDAF12 UAS-luciferase reporter, agonist luminescence; normalized to butyrate control. 370,000 tested, 1.8% active. activation, % at 6.8 µM;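 active = activation above a cutoff set at the mean of all screened compounds plus 3 SD, cut at about 10% in these data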;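 note: 0% = DMSO wells and 100% = sodium butyrate wells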
hcDAF-12 act – activators of H. contortus DAF-12 nuclear receptor; HEK293 hcDAF-12 lit1-tk-luc reporter, luminescence; 0% DMSO, 100% Δ7-dafachronic acid; 370,000 tested, 1.4% active; activation, % at 6.8 µM; AID 652067;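 active = activation above the mean of all tested compounds plus 3 SD, cut at about 5.5% in these data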;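 note: 100% = response to 3 µM Δ7-dafachronic acid high control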
ssDAF-12 act – activators of S. stercoralis DAF-12 nuclear receptor; AID 652126; HEK293 ssDAF-12/GRIP1 lit1-tk-luc reporter, luminescence; % of 3 µM dafachronic acid response; activation, % at 6.8 µM; 370,000 tested, 1% active;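 active = activation above the mean over all tested compounds plus 3 SD, cut at about 0.9% in these data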;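 note: 0% = DMSO-only wells and 100% = 3 µM delta7-dafachronic acid wells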
DAX1 inh-1 – DAX1 (NR0B1) inhibition, primary screen; AID 652010; inhibition, % at 6.8 µM; 370,000 tested, 1.1% active; HEK293T StAR-luciferase reporter, SF-1/DAX-1 repression relief;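 active = inhibition above the mean over all tested compounds plus 3 SD, cut at about 3.6% in these data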;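 note: 0% = DAX-1 cells with DMSO and 100% = cells lacking DAX-1 with DMSO; higher inhibition means more luminescence from relief of DAX-1 repression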
DAX1 inh-2 – NR0B1 (DAX1) inhibition. P51843. HEK293 Gal4-DAX1 luciferase reporter, luminescence. inhibition, % at 6.75 µM. 340,000 tested, 0.99% active;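 active = inhibition above the mean over all tested compounds plus 3 SD, cut at about 4.2% in these data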;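 note: 0% = DAX1-transfected cells with DMSO and 100% = empty-vector control cells with DMSO; inhibition shows as a rise in luminescence from relieved DAX1 repression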
Target sequence (P51843 207-470 limits assumed): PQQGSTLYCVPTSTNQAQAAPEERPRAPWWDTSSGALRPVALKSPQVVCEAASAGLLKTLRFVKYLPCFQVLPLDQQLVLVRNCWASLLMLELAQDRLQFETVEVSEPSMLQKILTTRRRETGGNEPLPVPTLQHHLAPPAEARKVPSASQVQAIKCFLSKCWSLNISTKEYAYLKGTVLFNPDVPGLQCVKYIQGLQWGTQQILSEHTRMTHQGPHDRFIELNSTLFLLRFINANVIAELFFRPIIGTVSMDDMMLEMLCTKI
GAA850 FXN act – frataxin GAA850 promoter activation; 360,000 tested, 0.56% active; activation, % at 6 µM; HEK293 lucGAA850 FXN promoter luciferase reporter, 24 h; percent of 10 µM SAHA response;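 active = activation above the average of all compounds screened plus 3 SD, cutoff fixed separately per campaign, cut at about 7.5% in these data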;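 note: 0% = DMSO wells and 100% = 10 µM SAHA wells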
* hit, by the source's call; x = no result shown. The list is not random: actives were taken first. Their share in the collection is about 4.5%.

SMILES	hgDAF12 agonist	hcDAF-12 act	ssDAF-12 act	DAX1 inh-1	DAX1 inh-2	GAA850 FXN act
COc1cc(SC)ccc1C(=O)OCC(=O)NC(=O)NC(C)C	0	-1	-2	-1	0	1
COc1cccc(C(=O)NNC(=O)c2ccc3ccccc3c2O)c1	4	4	1.6*	0	-1	2
CCN1CCN(C(=O)c2cc(COc3ccc(C(C)=O)cc3OC)on2)CC1	12*	5	0	1	2	3
Cc1cccn2c(=O)c3cc(C(=O)NCCc4ccccc4)sc3nc12	0	5	1.0*	0	1	-1
O=C(Nc1cccnc1)c1ccc(CSc2ccc(Cl)cc2)o1	-4	-2	-2	-2	x	x
CC(C)CCNC(=O)C(=O)Nc1cc2c3c(c1)CCC(=O)N3CCC2	2	0	-1	0	1	-1
COc1ccc(OCCN(C)Cc2c(O)ccc3ccccc23)cc1	-1	6.0*	0	0	-1	1
CCc1nn2cc(-c3ccccc3)nc2s1	0	4	-1	1	-4	-4
COc1ccc(-c2nnc(SCC(=O)Nc3ccccc3OC)o2)cc1	7	1	0	4.3*	2	4
CC(OC(=O)c1ccc(Cl)c(S(=O)(=O)N2CCOCC2)c1)C(=O)NC1CCCCC1C (stereo unspecified)	0	1	-1	-1	1	1
Nc1ncnc2c1ccn2[C@H]1CN(Cc2ccc3c(c2)OCO3)C[C@@H](COC(=O)c2ccccc2)O1	-4	-1	-2	0	x	0
Cn1c(CN2CCN(S(C)(=O)=O)CC2)nc2cc([N+](=O)[O-])ccc21	0	2	-1	0	2	0
COc1ccc(-c2csc(Nc3ccc(C)cn3)n2)cc1	12*	1	-1	1	1	3
CCSc1nnc2nc3[nH]c4c(C)cccc4c3nn12	6	4	1.5*	2	x	4
CCOc1ccc(NC(=S)c2ccc3ccccc3n2)cc1	2	4	1.0*	0	0	4
Cc1cccc(CCNC(=O)Cn2nc(-c3ccccc3)ccc2=O)c1	1	-3	0	-1	x	x
COCC1CCN(C(=O)c2cc(COc3cc(C)c(Cl)c(C)c3)on2)C1 (stereo unspecified)	9	6.3*	0	1	0	6
CCCCCC1NC(=O)NC1CCCCCC(=O)O (stereo unspecified)	1	0	-2	0	-1	-2
Cc1ccc(N2C(=O)N(CC(=O)Nc3ccc(C)cc3[N+](=O)[O-])C(=O)C2C)cc1 (stereo unspecified)	2	0	-1	3.6*	1	5
Cc1ccccc1C(=O)NC1CCCCN(C(C)C)C1=O (stereo unspecified)	2	-3	0	0	x	x
COc1ccc(CN2C(=O)CS/C2=N/N=C/c2ccccc2)cc1	0	-2	-1	0	x	3
O=C(/C=C/c1cccc([N+](=O)[O-])c1)OCC1CCCO1 (stereo unspecified)	-2	-2	-1	0	-2	0
COc1cc2c(cc1NC(=O)C(C)OC(=O)c1ccc(S(=O)(=O)Nc3ccccc3Cl)cc1)oc1ccccc12 (stereo unspecified)	1	5.8*	1	-1	1	1
Cc1nn(C)cc1/C=N/NC(=O)c1ccco1	8	2	-1	1	4.9*	4
CN(Cc1nc2ccccc2c(=O)[nH]1)c1ccccc1	2	3	0	0	5.3*	-3
SMILES	hgDAF12 agonist	hcDAF-12 act	ssDAF-12 act	DAX1 inh-1	DAX1 inh-2	GAA850 FXN act
COc1cccc(NC(=O)c2ccccc2F)c1	11*	3	-1	2	2	5
CCN(CC)C(=O)c1ccc(/C=C/c2c[nH]c3ccccc23)[n+](C)c1	2	2	1.6*	1	0	-1
Cn1c(C(=O)NCc2ccc3c(c2)OCO3)cc2sccc21	1	6.2*	-1	-1	0	4
O=C(Nc1ccc(S(=O)(=O)N2CCCC2)cc1)c1cc(=O)c2ccccc2o1	2	0	-1	1	4.3*	2
CCN(CC)c1ccc(NC(=S)NC(=O)c2cccs2)cc1	11*	3	-1	3	3	3
CC(C)Oc1cccc(-c2n[nH]c(=S)n2N=Cc2ccc(OCc3ccccc3)cc2)c1	5	1	-1	1	x	x
CCN(CC)c1ccc(NC(=S)NCC2CCCO2)cc1 (stereo unspecified)	8	2	-1	4.4*	0	2
CC(=O)NCCc1ccc(C(=O)CSc2nnc(C3CC3)n2C2CC2)cc1	2	3	-1	4.5*	1	-2
O=C(COC(=O)c1c[nH]c2ccccc12)NCc1ccccc1	1	1	-1	0	4.7*	4
CNS(=O)(=O)c1ccc(NC(=O)c2csc(C)c2)cc1	0	-2	0	-1	1	1
CC(C)=CCC/C(C)=C/CNCC(=O)N1c2ccccc2[C@]2(c3ccccc3)C[C@@H]3C(=O)N(C/C=C(\C)CCC=C(C)C)CC(=O)N3[C@H]12	-1	-1	-1	0	x	x
O=C(c1ccco1)N(Cc1ccc(Cl)cc1)Cc1ccco1	3	5.7*	0	-2	0	2
CC(C)CNc1ccc2c(c1)OC[C@@H](CC(C)C)NS2(=O)=O	-1	-1	-1	1	x	x
CCCCC[C@@H](/C=C/C1C(=O)C=C[C@H]1C/C=C\CCCC(=O)OC)OC(C)=O (stereo partly specified)	-3	-2	-1	-1	-2	6
O=C(CSc1nc2ccsc2c(=O)n1CC1CCC(C(=O)O)CC1)c1ccc(Cl)cc1 (stereo unspecified)	-2	-2	-1	1	0	-1
FC(F)(F)c1cccc(OCc2noc(-c3ccsc3)n2)c1	1	-1	-1	0	5.5*	3
COc1ccc(-c2cc3nc4c(c(=O)n3[nH]2)CCC4)cc1	3	0	-1	1	2	3
C=CCN1C(=O)[C@@H](CC(=O)NCCc2ccccc2OC)[C@]2(C(=O)OCC)CCCCC/C=C/12	1	-1	-1	-1	x	x
O=C(NNC(=S)Nc1ccccc1)c1cccc(Br)c1	3	3	0	3	1	3
Cc1cc(NC(=O)C(C)SCC(=O)Nc2cc(Cl)ccc2N2CCN(C)CC2)no1 (stereo unspecified)	1	0	1	-1	0	-2
Cc1ccc(NC(=O)C2COc3ccccc3O2)cc1C (stereo unspecified)	x	x	x	x	4.9*	5
Nc1nc(-c2ccc(Oc3ccccc3)cc2)cs1	6	0	-1	0	1	5
